According to PubChem BioAssay AID1159580 (chemical genetic matrix, 2015):
“And” between values parts separate entries of the source, which are not always exact repeats. Equal values may be shown once. In all, about 5,500 compounds went through this assay and about 2,000 (36%) were called active. Inconclusive results (about 18%) are left out. Rule as the data show it: active = normalized growth mostly below about 0.91 (no sharp cut-off); inconclusive = no clear call, values can overlap the other calls; inactive = mostly above about 0.92. The list shows a part of the results.

Test: chemical genetic growth profiling, strain panel (AID 1159580);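 also: tested at 20 µM; growth read once vehicle control cultures reached saturation at 30 °C; 1 = growth at the plate median or of vehicle wells; lower values mean less growth of the strain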
Conditions: S. cerevisiae deletion strains, growth OD

Measured: normalized growth

COc1cc2cc3c4cc(OC)c(OC)cc4cc[n+]3c(C)c2cc1OC
inactive: locus YAL021C, strain ccr4, active compounds read low 1.05 | locus YAL026C, strain drs2, active compounds read low 1.03 | locus YAL030W, strain snc1, active compounds read low 1.01 | locus YBL061C, strain skt5, active compounds read low 1.02 | locus YBR009C, strain hhf1, active compounds read low 1.01 | locus YBR021W, strain FUR4, active compounds read low 1 | locus YBR023C, strain chs3, active compounds read low 1.01 | locus YBR171W, strain sec66, active compounds read low 1.03 | locus YBR229C, strain ROT2, active compounds read low 1.01 | locus YBR231C, strain swc5, active compounds read low 1 | locus YBR279W, strain paf1, active compounds read low 1.01 | locus YCL011C, strain gbp2, active compounds read low 1.01 | locus YCL016C, strain dcc1, active compounds read low 0.997 | locus YCL029C, strain bik1, active compounds read low 1.01 | locus YCL061C, strain MRC1, active compounds read low 1.01 | locus YCL069W, strain vba3, active compounds read low 1.01 | locus YCR088W, strain abp1, active compounds read low 1.01 | locus YDL005C, strain med2, active compounds read low 1.02 | locus YDL035C, strain GPR1, active compounds read low 0.998 | locus YDL040C, strain nat1, active compounds read low 0.992 | locus YDL074C, strain BRE1, active compounds read low 0.996 | locus YDL101C, strain DUN1, active compounds read low 1.01 | locus YDL134C, strain PPH21, active compounds read low 0.982 | locus YDL185W, strain tfp1, active compounds read low 1.02 | locus YDL192W, strain arf1, active compounds read low 1 | locus YDR001C, strain nth1, active compounds read low 1.01 | locus YDR069C, strain doa4, active compounds read low 1.02 | locus YDR101C, strain arx1, active compounds read low 1.01 | locus YDR137W, strain rgp1, active compounds read low 1.06 | locus YDR159W, strain sac3, active compounds read low 1 | locus YDR162C, strain NBP2, active compounds read low 0.999 | locus YDR195W, strain ref2 0.97 | locus YDR297W, strain sur2, active compounds read low 1.01 | locus YDR318W, strain mcm21, active compounds read low 0.987 | locus YDR334W, strain swr1, active compounds read low 1.02 | locus YDR335W, strain msn5, active compounds read low 1.01 | locus YDR388W, active compounds read low 1 | locus YDR392W, strain spt3, active compounds read low 0.848 | locus YDR502C, strain sam2, active compounds read low 0.987 | locus YEL003W, strain gim4, active compounds read low 1.01 | locus YEL037C, strain rad23, active compounds read low 1.01 | locus YEL061C, strain CIN8 (second series), active compounds read low 1.01 | locus YEL061C, strain CIN8, active compounds read low 1.01 | locus YER015W, strain faa2, active compounds read low 1.01 | locus YER016W, strain bim1, active compounds read low 1 | locus YER110C, active compounds read low 1.02 | locus YER111C, strain swi4, active compounds read low 1.03 | locus YER155C, strain BEM2 (second series), active compounds read low 0.97 | locus YER155C, strain BEM2, active compounds read low 1.01 | locus YER167W, strain BCK2, active compounds read low 1 | locus YFR010W, strain ubp6, active compounds read low 1.03 | locus YGL078C, strain dbp3, active compounds read low 0.997 | locus YGL086W, strain mad1, active compounds read low 1.03 | locus YGL167C, strain pmr1, active compounds read low 1.01 | locus YGL173C, strain kem1, active compounds read low 1.03 | locus YGL227W, strain vid30, active compounds read low 1.01 | locus YGL240W, strain doc1, active compounds read low 0.999 | locus YGL248W, strain PDE1, active compounds read low 0.997 | locus YGL253W, strain hxk2, active compounds read low 1.03 | locus YGR135W, strain pre9, active compounds read low 0.988 | locus YGR229C, strain SMI1, active compounds read low 1.01 | locus YGR252W, strain gcn5, active compounds read low 0.904 | locus YHR013C, strain ard1, active compounds read low 1.01 | locus YHR027C, strain rpn1, active compounds read low 1.04 | locus YHR030C, strain SLT2, active compounds read low 1.01 and 0.988 | locus YHR079C, strain IRE1 (second series), active compounds read low 1.02 | locus YHR079C, strain IRE1, active compounds read low 1 | locus YHR094C, strain hxt1, active compounds read low 1.01 | locus YHR129C, strain ARP1, active compounds read low 1 | locus YHR142W, strain chs7, active compounds read low 1.01 | locus YHR200W, strain rpn10, active compounds read low 0.994 | locus YIL066C, strain RNR3, active compounds read low 1.01 | locus YIL073C, strain SPO22, active compounds read low 1.01 | locus YIL125W, strain kgd1, active compounds read low 1.01 | locus YIR030C, strain dcg1, active compounds read low 1 | locus YJL092W, strain hpr5, active compounds read low 1.01 | locus YJL095W, strain BCK1 (second series), active compounds read low 1.01 | locus YJL095W, strain BCK1, active compounds read low 1.01 and 0.99 | locus YJL115W, strain asf1, active compounds read low 1.01 | locus YJL129C, strain trk1, active compounds read low 1.02 | locus YJL134W, strain LCB3, active compounds read low 1.01 | locus YJL154C, strain vps35, active compounds read low 1.01 | locus YJL164C, strain tpk1, active compounds read low 0.984 | locus YJL166W, strain qcr8, active compounds read low 1.02 | locus YJL168C, strain set2, active compounds read low 1.01 | locus YJL187C, strain SWE1 (second series), active compounds read low 0.991 | locus YJL187C, strain SWE1, active compounds read low 1.01
